From PubChem BioAssay AID686979 (National Center for Advancing Translational Sciences (NCATS), 2013)
The whole screen tested about 420,000 compounds, of which about 50,000 (12%) were called active. Not shown: some 26% with an inconclusive outcome. The full list was thinned out, with actives kept by preference. Values without a mark were called inactive. Calls follow the shape of the dose curve; as a rule, active = well fitted inhibition curve with a large enough effect; inconclusive = small, poorly fitted or top-dose-only effect; inactive = flat fitted curve, though single readings scatter.

Test: qHTS for Inhibitors of human tyrosyl-DNA phosphodiesterase 1 (TDP1): qHTS in cells in presence of CPT; also: nearly all actives have a fitted effect of over 55% in size
Conditions: chicken DT40 Tdp1-/-;hTDP1 cells + 20 nM CPT, ATP luminescence, 48 h; series mostly up to 46.2 µM; activity change, negative = growth inhibition: at the top concentration
Procedure, shortened: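 Chicken DT40 Tdp1-/- cells complemented with human TDP1, 400 cells/well, exposed to compounds plus 20 nM camptothecin for at least 48 h at 37 C; viability read as ATP content by CellTiter-Glo luminescence.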
% is scaled to controls: 0 for no effect and ±100 for the full control effect; potency is read from the fitted curve at half-maximal effect.

SMILES | activity change, negative = growth inhibition [%] | Potency
COc1ccc(-c2nc(CS(=O)CC(=O)N3CCc4ccccc4C3)c(C)o2)cc1 (stereo not given) | – | 16.4 µM (active)
COc1ccc(C2(C)NC(=O)N(CC(=O)c3ccc4c(c3)OCO4)C2=O)cc1 (stereo not given) | -16.2 | –
CC1(C(=O)NCc2ccc3c(c2)OCO3)CCN1C(=O)Cc1cccs1 (stereo not given) | 2.42 | –
N#Cc1c(NC(=O)C2CC(Cl)=CCC2C(=O)O)sc2c1CCCCC2 (stereo not given) | 20.2 | –
COc1ccc(CNc2nccs2)cc1 | -19.3 | –
COc1ccccc1/C=C/C=N/n1c(-c2ccc(Cl)cc2Cl)n[nH]c1=S | -20.8 | –
CC(=O)Oc1ccc(-c2nc3c(C)cccc3c(=O)o2)cc1 | -4.34 | –
COC(=O)c1sc2[nH]c(=S)n(N)c(=O)c2c1C | -11.5 | –
O=C1CC[C@@H](C(=O)N2CSC[C@@H]2C(=O)Nc2ccc(C(F)(F)F)cc2)N1 | -1.13 | –
COC(=O)c1ccccc1NC(=O)C1CCN(S(=O)(=O)c2cc(OC)ccc2OC)CC1 | – | 23.1 µM (active)
CCN(CC)S(=O)(=O)c1ccc2c(c1)nc(CN(C)C(=O)Nc1ccc(Cl)cc1)n2C | – | 18.4 µM (active)
COc1ccc(-c2noc(CSc3nc4ccc(C)cc4[nH]3)n2)cc1 | – | 20.6 µM (active)
Cc1ccccc1NC(=O)c1ccccc1NS(=O)(=O)c1cccc2cccnc12 | 6.92 | –
N/C(=N/O)c1cccn1Cc1ccccc1[N+](=O)[O-] | -10.3 | –
O=C(Cc1nc2ccccc2[nH]c1=O)c1ccc(Cl)cc1 | -3.26 | –
Cc1cc(C(F)(F)F)nn1-c1nc(-c2ccco2)cc(C(F)(F)F)n1 | -1.24 | –
CCCCN1CC(CO)Oc2cccc(F)c2S1(=O)=O (stereo not given) | -0.718 | –
CC(=O)c1cccc(NC(=O)C2CCCN2S(=O)(=O)c2cccc3nsnc23)c1 (stereo not given) | 9.59 | –
O=C(NCCCN1CCOCC1)c1cnn2c(-c3ccccc3)cc(-c3ccccc3)nc12 | – | 18.4 µM (active)
COc1ccc(N=C2C=CC(=O)O2)cc1 | – | 5.17 µM (active)
CCOC(=O)c1ccc(NC(=O)CSc2nc3c([nH]c4ccccc43)c(=O)n2C)cc1 | – | 8.2 µM (active)
c1ccc(CN2CCC(N=C3NN=C(c4ccc5c(c4)OCCO5)CS3)CC2)cc1 | -26.3 | –
Cc1c(OC(C)C(=O)N[C@@H](Cc2ccccc2)C(=O)O)ccc2c3c(c(=O)oc12)CCCC3 (stereo not given in full) | 2.76 | –
CCNC(=S)N1CCN(CCN=CC2=C(O)CC(C)(C)CC2=O)CC1 | 3.82 | –
COC(=O)C[C@H]1C=C[C@H](NC(=O)c2ccc(F)cc2)[C@@H](CO)O1 | -3.56 | –

SMILES | activity change, negative = growth inhibition [%] | Potency
COc1cccc(NC(=O)C2CCN(c3cc(C)nc4c(-c5ccc(Cl)cc5)c(C)nn34)CC2)c1 | -3.96 | –
Cc1cccc(NC(=S)NC(=O)c2ccc(Br)o2)c1 | 0.885 | –
Cc1ccc(C(=O)OCC(=O)NC(=O)Cc2ccccc2)c(O)c1 | 5.48 | –
O=C(NC1CCCC1)C1CC(=O)N(c2ccc(F)cc2)C1 (stereo not given) | -1.64 | –
CCOc1cc(/C=N/NC(=O)c2ccncc2)cc(Br)c1O | -2.85 | –
CS(=O)(=O)N1CCC2(CC1)CN(Cc1ccccc1)C2 | -3.76 | –
CC(=O)Nc1cc(-c2ccc(N3CCN(C)CC3)cc2)cn2c(-c3ccc(F)cc3)cnc12 | – | 5.17 µM (active)
O=[N+]([O-])c1ccc(Oc2ccc(F)cc2Br)c2ccncc12 | – | 18.4 µM (active)
COC(=O)c1ccc(NC(=O)CSc2nncc3ccc(OC)c(OC)c23)cc1 | -6.52 | –
COc1ccccc1NC1=NC(c2ccc(Cl)cc2)N=C(N)N1 (stereo not given) | – | 5.17 µM (active)
CCc1nnc(NS(=O)(=O)c2ccc(NS(=O)(=O)c3ccccc3)cc2)s1 | -14.8 | –
CC(OC(=O)CN1C(=O)c2ccccc2C1=O)C(=O)c1ccccc1 (stereo not given) | -3.02 | –
CC(C)(C)c1ccc(SCCc2ccncc2)cc1 | – | 18.4 µM (active)
CCC(C)(C)n1nnnc1C(c1ccc(OC)c(OC)c1)N1CCN(C(=O)c2ccco2)CC1 (stereo not given) | 1.48 | –
CC12CCC(C(=O)N3CCN(c4ncccn4)CC3)(c3nc4ccccc4nc31)C2(C)C (stereo not given) | -11.1 | –
Cc1nn(C)c(C)c1C(C)NC(=O)c1ccc(OC2CCN(Cc3ccccn3)CC2)cc1 (stereo not given) | -16.9 | –
COC(=O)c1sccc1-n1cccc1C(=O)C(=O)N1CCCCC1 | -5.51 | –
COCCOC(=O)C1=C(C)NC(=O)NC1c1ccc(Cl)cc1 (stereo not given) | -24.5 | –
Cc1ccccc1SCC(=O)OCC(=O)N1CC(=O)Nc2ccccc21 | 5.39 | –
CCCCn1c(N)c(N(CCOC)C(=O)c2sc3ccccc3c2Cl)c(=O)[nH]c1=O | 4.55 | –
Cc1ccc(C(C)NC(=O)Cn2nc(C)c([N+](=O)[O-])c2C)cc1 (stereo not given) | -9.96 | –
O=S(=O)(NCC1CC1)c1ccc(F)c(Cl)c1 | 8.32 | –
COc1ccccc1C(=O)COC(=O)CNS(=O)(=O)c1ccc(NC(C)=O)cc1 | -12.6 | –
CCCCc1nnc(NC(=O)CSc2nc(N)cc(=O)[nH]2)s1 | -1.51 | –
CCCCN1CC(c2nc3ccccc3n2CCCCOc2ccc(C)cc2C)CC1=O (stereo not given) | – | 7.31 µM (active)
